From PubChem BioAssay AID763 (NMMLSC, 2007)

These compounds were tested against fMet-Leu-Phe receptor (Homo sapiens) (UniProt P21462) (assay: FPR1 fluorescent ligand binding inhibitors, SAR follow-up, selectivity assay for FPRL1 ligand SAR project, cell-based, single concentration (AID 763)). Conditions: FPR1-expressing cells, hits give high values; at 5.4 µM unless noted; call rule not given here.
Sequence of fMet-Leu-Phe receptor (Homo sapiens) (P21462 whole entry, looked up): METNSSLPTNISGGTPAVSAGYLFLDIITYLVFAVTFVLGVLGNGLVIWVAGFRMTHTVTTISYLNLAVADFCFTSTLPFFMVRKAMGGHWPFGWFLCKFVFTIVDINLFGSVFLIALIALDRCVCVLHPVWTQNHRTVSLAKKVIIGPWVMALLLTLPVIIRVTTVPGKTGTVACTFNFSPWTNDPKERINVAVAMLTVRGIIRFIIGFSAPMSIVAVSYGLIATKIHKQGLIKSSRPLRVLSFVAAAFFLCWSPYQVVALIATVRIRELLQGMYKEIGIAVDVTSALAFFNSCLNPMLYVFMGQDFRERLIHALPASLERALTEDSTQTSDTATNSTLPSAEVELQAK

inhibition, inactive:
COc1ccc(-c2cn3cccnc3n2)cc1NC(=O)c1c(-c2ccccc2Cl)noc1C 2.7% [at 4.8 µM], COc1ccc(-c2cn3cccnc3n2)cc1NC(=O)c1ccccc1Cl -3.1% [at 5.9 µM], FC(F)(F)c1cc(-c2ccccc2)nc(N2CCN(c3ccccc3)CC2)n1 2.9% [at 5.8 µM], CCOC(=O)N1CCN(c2nc(-c3ccc(C)cc3)cc(C(F)F)n2)CC1 1.5% [at 5.9 µM], COc1ccc(C2CC(=O)c3cnc(N4CCN(Cc5ccc6c(c5)OCO6)CC4)nc3C2)cc1OC (stereo not drawn) -0.9% [at 4.4 µM], COc1ccc(-c2cc(-c3ccc(F)cc3)nc(N3CCN(C)CC3)n2)cc1 -4.8% [at 5.9 µM], Clc1cccc(-c2nc(N3CCN(c4ccccn4)CC3)nc3c2COc2ccccc2-3)c1 1.7% [at 4.9 µM], COc1ccc(-c2cn3cccnc3n2)cc1NC(=O)c1cccc(Cl)c1 3.4% [at 5.9 µM], COc1cccc(-c2cc(C(F)(F)F)nc(N3CCN(c4ccccc4)CC3)n2)c1 -7.4%, CCOC(=O)N1CCN(c2nc(-c3ccccc3)cc(C(F)(F)F)n2)CC1 1.5% [at 5.8 µM], CCC(=O)Nc1cccc(-c2cn3cccnc3n2)c1 -0.2% [at 8.3 µM], COc1ccc(-c2cn3cccnc3n2)cc1NC(=O)c1ccccc1C(F)(F)F -3.2%, Fc1ccc(-c2cc(C(F)(F)F)nc(N3CCN(c4ccccc4)CC3)n2)cc1 -1% [at 5.5 µM]
